# VDR inh = blocks the human vitamin D receptor | P11473 | VDR-SRC2-3 peptide fluorescence polarization, 2 h | Potency, µM, inactives show max response, negative = inhibition, most hits filed as inhibitors | 0.93% of 400,000 active | AID 504847; also: % is scaled to controls: 0 for no effect and ±100 for the full control effect
#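 The screen uses fluorescence polarization to detect compounds that interfere with recruitment of the SRC2-3 coactivator peptide to VDR; plates are read after 2 h at room temperature.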
# PLK1 PBD inh = PLK1 (human) polo-box domain binding inhibition. P53350. Plk1 PBD binding of FITC phosphopeptide, fluorescence polarization. Potency, µM, inactives show max response, negative = inhibition, most hits filed as inhibitors. 2.8% of 360,000 active. AID 720504; also: series mostly up to about 57 µM; % is scaled to controls: 0 for no effect and ±100 for the full control effect; nearly all actives have a fitted effect of over 65% in size
# KAT2A inh = inhibitors of human GCN5L2 histone acetyltransferase | 0.21% of 390,000 active | Potency, µM (titrated, usually from 58.9 µM), without a hit: top-dose activity change, negative = inhibition, usual class: inhibitors | GCN5L2 HAT assay, ThioGlo1 CoA-SH fluorescence | Q92830; also: % is scaled to controls: 0 for no effect and ±100 for the full control effect
#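 Titration-based screen in which CoA formation is detected via maleimide probe ThioGlo1 (50uM) turning fluorescent on thiol reaction; substrates H3(1-25) 75uM and acetyl-CoA 70uM, GCN5L2 20nM, 20 min incubation at room temperature.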
# TSG101-PTAP inh = blocks PTAP/TSG101 interaction to inhibit HIV-1 budding | Q99816 | Fluorescence polarization, FITC-PTAP peptide / Tsg101 binding | Potency, µM (titrated, usually from 115 µM), inactives show at the top dose activity change, negative = inhibition, usual class: inhibitors | 340,000 tested, under 10 active | AID 493005; active = well fitted inhibition curve with a large enough effect in the main read-out, with a control signal flat, not every such curve was filed as active; inconclusive = small, poorly fitted or top-dose-only effect, or effect the other way, or a change in a side signal; inactive = no such curve, though single readings can be large or run the other way; also: % of control where 0% means no effect
#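 Compounds were pin-transferred onto Tsg101 binding domain (10 uM final) in HEPES pH 7.5 buffer, then FITC-PTAP peptide was added at 50 nM final. After 20 min at RT, polarization reported peptide displacement across a qHTS concentration series.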
# USP1 inh = blocks the human USP1/UAF1 deubiquitinase complex | 0.23% of 390,000 active | Potency, µM (top dose mostly 57.1 µM), without a hit: top-dose activity change, negative = inhibition, actives largely listed as inhibitors | recombinant USP1/UAF1, Ub-Rhodamine cleavage fluorescence | AID 743255; also: % is scaled to controls: 0 for no effect and ±100 for the full control effect; nearly all actives have a fitted effect of over 60% in size
# Target sequence (O94782 whole entry, looked up): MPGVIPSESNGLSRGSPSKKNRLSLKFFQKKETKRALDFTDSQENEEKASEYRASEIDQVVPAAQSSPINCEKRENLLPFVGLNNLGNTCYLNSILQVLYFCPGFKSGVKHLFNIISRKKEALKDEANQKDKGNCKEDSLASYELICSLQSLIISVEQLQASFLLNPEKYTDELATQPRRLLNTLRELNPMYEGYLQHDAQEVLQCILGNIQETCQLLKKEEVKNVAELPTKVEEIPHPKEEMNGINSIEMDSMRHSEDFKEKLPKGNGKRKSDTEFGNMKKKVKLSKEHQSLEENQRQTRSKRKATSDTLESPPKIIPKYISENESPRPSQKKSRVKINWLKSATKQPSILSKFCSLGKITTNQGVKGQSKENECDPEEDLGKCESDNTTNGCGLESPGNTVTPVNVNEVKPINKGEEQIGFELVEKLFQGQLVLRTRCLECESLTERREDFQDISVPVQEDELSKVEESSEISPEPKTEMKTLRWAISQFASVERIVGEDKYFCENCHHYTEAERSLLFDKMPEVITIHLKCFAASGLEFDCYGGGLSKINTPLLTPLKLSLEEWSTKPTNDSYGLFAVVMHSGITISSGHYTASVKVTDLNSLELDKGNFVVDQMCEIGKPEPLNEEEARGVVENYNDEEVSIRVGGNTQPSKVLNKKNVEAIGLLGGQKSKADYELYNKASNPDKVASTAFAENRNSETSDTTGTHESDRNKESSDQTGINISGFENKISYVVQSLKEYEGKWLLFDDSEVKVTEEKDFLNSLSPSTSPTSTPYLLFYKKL
#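 High-throughput fluorogenic screen: 1nM USP1/UAF1 complex, Ub-Rho substrate 150nM final, 50mM HEPES pH 7.8 with 0.5mM EDTA, 0.1 mg/ml BSA, 1mM TCEP and 0.01% Tween-20.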
# * marks the source's active call; other numbers are inactive results; ? = inconclusive; / = no result given; [ ] = dose if it differs, or a comment. Rows were chosen to be rich in hits. Some 3% of all compounds tested hit in one or more screens of this group. Unless noted, calls follow the shape of the dose curve; as a rule, active = well fitted curve in the direction sought with a large enough effect; inconclusive = small, poorly fitted or top-dose-only effect, or another doubt; inactive = no such curve, though single readings can be large; an effect the other way counts as inactive or inconclusive. Potency is read from the fitted curve at half-maximal effect.
SMILES,VDR inh,PLK1 PBD inh,KAT2A inh,TSG101-PTAP inh,USP1 inh
CCCCCCc1cc2cc(-c3nnc(-c4ccccc4O)o3)c(=O)oc2cc1O,8.2%,-24.4%,-3.2%,?,8.91µM*
COC(=O)C(CC(=O)O)NCc1ccco1 (stereo unspecified),-13.3%,11.9µM*,-1.5%,-3.4%,-8.1%
COc1ccc(-n2nnc(C(=O)Nc3ccccc3F)c2N)cc1,-21.1%,/,-4.8%,/,-12.5%
O=C1c2cccc3c([N+](=O)[O-])c(O)cc(c23)C(=O)N1Nc1ccccc1,?,26.7µM*,-0.1%,-3.3%,-20.5%
O=C(NCC1CCN(Cc2ccccc2Cl)CC1)c1cc2ccc3cccnc3c2[nH]1,3.6%,/,0.9%,/,-26.1%
CN(C)C(=C(C#N)C#N)N1CCN(c2ccc(Cl)cc2)CC1,-7.0%,29.9µM*,-11.2%,-1.3%,-5.8%
CCCCCCc1cc2cc(-c3nnc(-c4cc(OC)c(OC)c(OC)c4)o3)c(=O)oc2cc1O,-11.7%,-3.3%,-2.0%,?,65.8%
Cc1ccc(S(=O)(=O)/N=C(/NC(=S)Nc2cccc(C)c2)c2ccccc2)cc1,?,?,-6.4%,-3.9%,-24.3%
O=C(CCc1c[nH]c2ccccc12)N1CCN(c2ccc(O)cc2)CC1,-7.5%,26.7µM*,-5.7%,0.4%,-8.7%
C/C=C/C=C/C(=O)N1CC2(CC(c3cccc(NC(=O)CCCCC)c3)=NO2)C[C@H]1C(N)=O (stereo partly specified),79.4µM*,-29.2%,-5.2%,-8.6%,-10.9%
CCOc1cc(/C=C2/C(=O)N(c3ccccc3)N=C2C)ccc1OC(=O)c1cccs1,?,2.12µM*,-6.3%,-5.4%,-21.4%
COc1ccc(NC(=S)Nn2cnnc2)cc1OC,-17.7%,15µM*,-17.7%,-0.9%,-16.1%
CCCOc1cccc(C(=O)N/N=C/c2ccoc2)c1,-8.7%,-18.8%,-13.2%,-2.1%,-1.9%
COc1ccc(OC)c(CNC(=O)c2c(C)oc3ncn(CC(C)C)c(=O)c23)c1,-1.0%,/,6.6%,/,-26.8%
O=C(CSc1nc(-c2ccccc2)cn1-c1ccccc1F)Nc1ccc(F)cc1,6.8%,/,-16.9%,/,-27.2%
C[C@@]12C(=O)Nc3ccc(F)cc3C(=O)N1[C@H]1c3cc(Cl)ccc3OC[C@@H]1[C@@H]2c1ccccc1,0.6%,5.8%,-6.4%,-2.5%,-4.3%
NC(=O)c1c(NC(NC(=O)c2ccco2)C(=O)c2ccc(Cl)cc2)sc2c1CCCC2 (stereo unspecified),-18.7%,?,-8.6%,-4.3%,0.3%
CCN(CC)c1ccc(NC(=O)COc2ccccc2C)cc1S(=O)(=O)Nc1ccccc1OC,?,5.32µM*,-4.6%,-0.9%,-12.6%
O=C(CCNS(=O)(=O)c1ccccc1)OCC(=O)c1ccc(Cl)cc1,-4.3%,-4.0%,?,-0.8%,-12.3%
O=C(Oc1ccc2ccccc2c1)C1CCC1,-8.2%,-3.4%,10.8%,-7.6%,-29.4%
Cc1c(OCc2ccc(C(=O)O)cc2)ccc2c(-c3ccccc3)cc(=O)oc12,79.4µM*,?,-18.5%,-4.1%,?
COC(=O)C1=C(C(=O)OC)C(c2ccc(OC)c(OC)c2)c2sc(=O)[nH]c2S1 (stereo unspecified),79.4µM*,-9.5%,?,1.4%,-13.7%
CCc1c(C)sc(NC(=O)c2cc(CC(C)C)on2)c1C#N,-22.9%,15µM*,-3.3%,-0.7%,-22.9%
Cc1ccc(CSC2=CS(=O)(=O)c3ccccc3N2)cc1,3.8%,-8.8%,-19.2%,-6.8%,-9.5%
COC(=O)c1ccc(C)c(NC(=O)CN(c2ccccc2)S(=O)(=O)N(C)C)c1,-18.8%,21.2µM*,0.2%,-0.1%,-18.5%
SMILES,VDR inh,PLK1 PBD inh,KAT2A inh,TSG101-PTAP inh,USP1 inh
COc1ccc(NC(=O)c2oc3ccc(S(=O)(=O)N(C)C4CCCCC4)cc3c2C)cc1Cl,-0.5%,/,1.3%,/,?
COC(=O)c1cn(C(=O)c2ccc(C)cc2)c2ccccc12,-13.4%,18.9µM*,?,-0.3%,-9.6%
CC(=O)Nc1ccc(SCC(=O)NCC2(N3CCCCC3)CCCCC2)cc1,?,11.9µM*,-9.6%,1.0%,-9.6%
CN[C@@H]1[C@H](O[C@@H]2O[C@H](CO)[C@@H](N)[C@H](O)[C@@H]2O)O[C@H]2C[C@@H](N)[C@@H](O[C@H]3[C@@H](O)[C@H](O)[C@H](N)C[C@@H]3N)O[C@H]2[C@H]1O,-16.7%,/,9.2%[21.4 µM],/,/
COc1ccccc1CNc1cc(-c2ccccc2OC)ncn1,-0.8%,/,-11.2%,/,/
CCc1ccc(NC2=CC(=O)C(=O)c3ccccc32)cc1,?,-11.3%,-9.6%,-2.0%,28.2µM*
COC(=O)C1=C(C(=O)OC)C(c2cc(Cl)ccc2O)c2sc(=O)[nH]c2S1 (stereo unspecified),?,9.47µM*,-1.3%,-6.0%,-9.0%
CC1(C(=O)CSc2nc3ccccc3s2)CCC(=O)O1 (stereo unspecified),?,21.2µM*,-1.0%,-2.2%,?
CCc1c(C)sc(NC(=O)c2cc(-c3ccc(O)cc3)on2)c1C#N,?,18.9µM*,1.3%,-2.4%,-12.6%
CC(=Cc1ccccc1)C=C1SC(=S)N(CCCC(=O)Nc2ccc(C(=O)O)cc2)C1=O,/,23.8µM*,/,/,/
COc1ccccc1-c1c(C)nn2c(N3CCN(c4ccc(F)cc4)CC3)cc(C)nc12,1.7%,/,-2.9%,/,-4.8%
O=c1c2ccccc2sn1-c1cccc(Cl)c1,/,2.99µM*,/,/,-16.4%
COc1ccc(C(=O)N2CCCC(c3cc(C(=O)NCc4ccc(F)cc4)no3)C2)cc1 (stereo unspecified),/,1.1%,/,/,/
CCCN1CCN(C(=S)Nc2ccc(S(N)(=O)=O)cc2)CC1,-9.8%,-24.4%,-1.0%,-1.4%,-21.9%
CCCCS(=O)(=O)c1oc(-c2ccc(F)cc2)nc1S(=O)(=O)c1ccc(C)cc1,?,/,-4.1%,/,-15.8%
O=C1NC(=S)S/C1=C\c1ccc2ccccc2c1,6.0%,29.9µM*,-3.0%,-6.4%,3.3%
Cc1ccc2c(c1)C(=O)C(=O)N2Cc1ccccc1,79.4µM*,-17.7%,-5.0%,-0.3%,-30.3%
NC(=O)C[C@@H](N)C(=O)O,4.1%,/,-8.5%,/,/
CC(=O)N1CCc2c(sc(NC(=O)Cc3ccc(C)cc3C)c2C#N)C1,?,26.7µM*,0.0%,0.9%,-23.2%
CC(C)Cc1cc(C(=O)Nc2sc3c(c2C#N)CCC3)no1,-16.7%,23.8µM*,-4.2%,-2.6%,-5.1%
CC(=O)OCC1OC(Oc2cc(OC(C)=O)c3c(=O)cc(-c4ccc(OC(C)=O)cc4)oc3c2)[C@@H](OC(C)=O)C(OC(C)=O)C1OC(C)=O (stereo partly specified),17.4%,/,-19.8%,/,/
O=C(O)CN1C(=O)/C(=C2\C(=O)N(Cc3ccccc3Cl)c3ccccc32)SC1=S,-19.3%,26.7µM*,?,-11.7%,-7.8%
CC(C)C(OC(=O)C1=Cc2ccccc2OC1)C(=O)NCC1CCCO1 (stereo unspecified),-17.7%,21.2µM*,/,-5.2%,-24.9%
CCOc1ccc(NC(=O)C(C)NC(=O)c2ccccc2Cl)cc1S(=O)(=O)N1CCCC1 (stereo unspecified),-2.8%,2.7%,-7.6%,-3.6%,-17.4%
CCOC(=O)C(CC)n1nc(C)c2c(C)n(-c3ccc(C)cc3)nc2c1=O (stereo unspecified),5.0%,/,-2.2%,/,?
CCC(CC)C(=O)Nc1cc(OC)c(OC)cc1C(=O)O,-14.5%,18.9µM*,-0.5%,-2.6%,-12.6%
